Among the test systems are HCT-15 colon; HT29 colon; SNB-75 CNS; SNB-19 CNS; U251 CNS; SK-MEL-5 melanoma; UACC-62 melanoma; LOX IMVI melanoma; SK-MEL-28 melanoma.
What all share (assay): NCI-60 one-dose screen, 48 h (100 = growth as untreated, 0 = no growth, -100 = all killed)
Common to all, as to conditions: 10 µM unless noted

This is part of a sample that, as a whole, favours compounds with a hit. Of some 83,000 tested, about 20% had one in any assay.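 The test compound was applied at a single concentration to cells in 96-well plates for 48 hours, and percent growth was recorded.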 Unmarked numbers belong to inactive results. Activity calls are given as the source filed them. How the source made its calls: active means growth percent below 10; inactive means the rest.

For `O=C1c2cccc3cccc(c23)C(=O)N1CCCCN1CCN(CCCCOc2ccc(-c3nc4ccc(N5CCOCC5)cc4[nH]3)cc2)CC1`, the growth with HCT-15 colon is 87.8%; in the experiment with HT29 colon, 83.3%; in the experiment on SNB-75 CNS, 84.8%; in the experiment on SNB-19 CNS, 89.4%; in the experiment on U251 CNS it was 74.6%; in the experiment with SK-MEL-5 melanoma it was 89.2%. Also, the growth with UACC-62 melanoma was 92.8%; in the experiment with LOX IMVI melanoma, 93.7%; in the experiment with SK-MEL-28 melanoma, 81.5%.
With `O=C1c2ccccc2C(=O)c2c(N=Nc3[nH]c(=S)[nH]c3O)cccc21`, the growth was 23.2% in the experiment on HCT-15 colon; 9.93% (active) in the experiment on HT29 colon; -20.2% (active) in the experiment with SNB-75 CNS; 28.9% in the experiment on SNB-19 CNS; 12.8% in the experiment with U251 CNS; 13.8% with SK-MEL-5 melanoma. For the same molecule, the growth was 32.5% in the experiment with UACC-62 melanoma, 34.1% with LOX IMVI melanoma and 52% with SK-MEL-28 melanoma.
In the case of `C#Cc1cccc(NC(=O)c2ccccc2NC(=O)CCl)c1`, the growth in the experiment on HCT-15 colon is 68.7% [8.25 µM]; in the experiment with HT29 colon it was 86.1% [8.25 µM]; in the experiment on SNB-75 CNS it was 70.5% [8.25 µM]; in the experiment on SNB-19 CNS it was 74.2% [8.25 µM]; with U251 CNS, 74.6% [8.25 µM]; with SK-MEL-5 melanoma, 87.7% [8.25 µM]. The growth with LOX IMVI melanoma is 91.4% [8.25 µM]; in the experiment on SK-MEL-28 melanoma it was 102% [8.25 µM].
Regarding `CN(C)CCN1C(=O)c2cccc3c(N)ccc(c23)C1=O`, the growth in the experiment on HCT-15 colon is 23.2%; in the experiment with HT29 colon, 13.5%; in the experiment on SNB-75 CNS, 56.9%; with SNB-19 CNS, 27.3%; in the experiment on U251 CNS it was 22.5%; in the experiment on UACC-62 melanoma, 33.1%. Further, the growth was 5.28% (active) in the experiment with LOX IMVI melanoma and 71.2% with SK-MEL-28 melanoma.
With `Cc1ccc(C2Oc3ccccc3C3CC(c4cccs4)=NN32)cc1` (stereo not given), the growth was 100% in the experiment with HCT-15 colon; 109% with HT29 colon; 81.7% in the experiment on SNB-75 CNS; 96% in the experiment with SNB-19 CNS; 92.5% with U251 CNS; 96.3% in the experiment on SK-MEL-5 melanoma. Besides, the figures for the growth with UACC-62 melanoma, with LOX IMVI melanoma and in the experiment on SK-MEL-28 melanoma were 96.2%, 94.4% and 103%, respectively.
For `CC(C)(C)N1CCC1CN` (stereo not given), the growth in the experiment on HCT-15 colon was 126%; in the experiment with HT29 colon it was 111%; in the experiment with SNB-75 CNS, 87.4%; in the experiment with SNB-19 CNS, 101%; with U251 CNS it was 117%; with SK-MEL-5 melanoma, 136%. Besides, the growth was 109% in the experiment on LOX IMVI melanoma and 105% in the experiment with SK-MEL-28 melanoma.
With `Cc1cc2nc3[nH]c4ccccc4c3nc2cc1C`, the growth is 80.3% in the experiment on HCT-15 colon; 95.1% in the experiment with HT29 colon; 51.2% in the experiment with SNB-75 CNS; 89.7% in the experiment on SNB-19 CNS; 58.1% in the experiment on U251 CNS; 90.3% in the experiment on UACC-62 melanoma. For the same molecule, the results for the growth with LOX IMVI melanoma and in the experiment with SK-MEL-28 melanoma were 64.1% and 90%, respectively.
Consider `Cn1cc(-c2nonc2-c2c[nH]c3ccc(F)cc23)c2cccnc21`, for which the growth was 62.3% in the experiment on HCT-15 colon; 99.3% with HT29 colon; 56.3% with SNB-75 CNS; 90.2% in the experiment on SNB-19 CNS; 84.4% in the experiment on U251 CNS; 78.2% with SK-MEL-5 melanoma. Besides, the growth in the experiment on UACC-62 melanoma was 64.4%; in the experiment on LOX IMVI melanoma, 85.3%; in the experiment with SK-MEL-28 melanoma, 98.4%.
Turning to `CCN(CC)S(=O)(=O)c1ccc(OC)c(NC(=O)c2[nH]c(C)c3c2CCCCC3=O)c1`, the growth with HCT-15 colon was 18.9%; in the experiment on HT29 colon, 14.5%; in the experiment with SNB-75 CNS, 9.16% (active); in the experiment with SNB-19 CNS, 45.2%; with U251 CNS, 43.6%; with SK-MEL-5 melanoma, -21.8% (active). For the same molecule, the growth in the experiment with UACC-62 melanoma was 16.2%; with LOX IMVI melanoma it was 9.93% (active); with SK-MEL-28 melanoma, 55.7%.
As for `C=CCSSc1ncnc2c1ncn2C1OC(CO)C(O)C1O` (stereo not given), the growth in the experiment with HCT-15 colon was 47.9%; in the experiment with HT29 colon it was 28.6%; in the experiment with SNB-75 CNS, 39.7%; in the experiment with SNB-19 CNS, 88.1%; with U251 CNS it was 80%; in the experiment on UACC-62 melanoma, 18.4%. In addition, the growth in the experiment on LOX IMVI melanoma is 8.74% (active); in the experiment on SK-MEL-28 melanoma it was 109%.
Consider `N#Cc1cnn(-c2nc3c(Cl)cccc3s2)c1N`, for which the growth was 91.8% with HCT-15 colon; 84.8% in the experiment on HT29 colon; 77.7% with SNB-75 CNS; 94.8% in the experiment with SNB-19 CNS; 88% in the experiment with U251 CNS; 90.8% in the experiment with SK-MEL-5 melanoma. For the same molecule, the figures for the growth in the experiment with UACC-62 melanoma, in the experiment with LOX IMVI melanoma and with SK-MEL-28 melanoma were 89.2%, 81.4% and 102%, respectively.
`COc1ccc(S(=O)(=O)N2CCCCC2)cc1NC(=O)c1[nH]c(C)c2c1CCCCC2=O`: the growth in the experiment with HCT-15 colon was 5.16% (active); in the experiment with HT29 colon, 11%; with SNB-75 CNS it was 5.25% (active); in the experiment with SNB-19 CNS, 36.1%; with U251 CNS, 23.4%; with SK-MEL-5 melanoma it was -24.4% (active). For the same molecule, the growth in the experiment with UACC-62 melanoma was 14.5%; in the experiment with LOX IMVI melanoma, -56.6% (active); in the experiment on SK-MEL-28 melanoma it was 48.1%.
On to `Cc1ccc(O)c(N2C(=NCc3ccco3)NS(=O)(=O)c3cnccc32)c1`, for which the growth in the experiment on HCT-15 colon was 112%; with HT29 colon it was 111%; in the experiment with SNB-75 CNS, 106%; in the experiment with SNB-19 CNS it was 110%; in the experiment on U251 CNS, 100%; in the experiment on SK-MEL-5 melanoma, 118%. Besides, the growth was 96.7% in the experiment with UACC-62 melanoma, 103% with LOX IMVI melanoma and 107% with SK-MEL-28 melanoma.
On to `O=C(CCCCC(=O)N/N=C\c1ccccc1O)N/N=C\c1ccccc1O`, for which the growth in the experiment on HCT-15 colon is 21%; with HT29 colon, 69.1%; in the experiment on SNB-75 CNS, 69.6%; in the experiment on SNB-19 CNS, 38.9%; in the experiment on U251 CNS it was 26.4%; with SK-MEL-5 melanoma, -14.9% (active). Further, the figures for the growth in the experiment on UACC-62 melanoma, in the experiment with LOX IMVI melanoma and with SK-MEL-28 melanoma were 13.5%, 26.2% and 48.3%, respectively.
`CCCCC/C(C=C(C#N)C#N)=C/c1ccccc1`: the growth was 47% with HCT-15 colon; 37% in the experiment with HT29 colon; 96.6% in the experiment on SNB-75 CNS; 67.1% in the experiment on SNB-19 CNS; 34.2% in the experiment with U251 CNS; 71% in the experiment on SK-MEL-5 melanoma. Further, the growth in the experiment with UACC-62 melanoma is 48.9%; in the experiment on LOX IMVI melanoma, 2.03% (active); in the experiment on SK-MEL-28 melanoma it was 84%.

Values taken from PubChem BioAssay (NCI).
